# Reference: the supplement of paper PMC6555819
# Assays:
# Assay in all cases: PBM binding z-score (relative to random genomic background probes); higher = stronger binding; sequences stand for … in GC…GCGATTGACAGCGTAGAATGAAGG
# [1] = tested on: FXR:RXRa (NR concentration 270 nM, RXRa partner concentration 90 nM)
# Method in brief: (§1)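 Regression normalization was applied to scanned fluorescence from custom Agilent 4×180K protein-binding microarrays. Before scanning, arrays were incubated 1 h with ligand-free nuclear receptor dimers, and binding was detected with antibodies against each partner (one per run). Binding z-scores use the random background probes as reference.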
# [2] = tested on: LXRa:RXRa (NR concentration 270 nM, RXRa partner concentration 90 nM)
# Method in brief: as §1
# [3] = tested on: LXRa homodimer (NR concentration 270 nM)
# Method in brief: as §1
# [4] = tested on: LXRb:RXRa (NR concentration 270 nM, RXRa partner concentration 90 nM)
# Method in brief: as §1
# [5] = tested on: LXRb homodimer (NR concentration 270 nM)
# Method in brief: as §1
# [6] = tested on: PPARa:RXRa (NR concentration 270 nM, RXRa partner concentration 90 nM)
# Method in brief: as §1
# [7] = tested on: PPARg:RXRa (NR concentration 180 nM, RXRa partner concentration 90 nM)
# Method in brief: as §1
# [8] = tested on: PPARg:RXRa 270nM:90nM, anti-RXR (NR concentration 270 nM, RXRa partner concentration 90 nM)
# Method in brief: as §1
# [9] = tested on: PPARg:RXRa 30nM:10nM, anti-RXR (NR concentration 30 nM, RXRa partner concentration 10 nM)
# Method in brief: as §1
# [10] = tested on: PPARg:RXRa 90nM:30nM, anti-RXR (NR concentration 90 nM, RXRa partner concentration 30 nM)
# Method in brief: as §1
# [11] = tested on: PPARg:RXRa DBDmut IVT, anti-RXR (DBD mutation: RXRa K156A/R161A, NR concentration 270 nM, RXRa partner concentration 90 nM)
# Method in brief: as §1
# [12] = tested on: PPARg:RXRa IVT, anti-PPARg (NR concentration 270 nM, RXRa partner concentration 90 nM)
# Method in brief: as §1
# [13] = tested on: PPARg DBDmut:RXRa IVT, anti-PPARg (DBD mutation: PPARg1 K132A/R137A, NR concentration 270 nM, RXRa partner concentration 90 nM)
# Method in brief: as §1
# [14] = tested on: PPARg DBDmut IVT, anti-PPARg (DBD mutation: PPARg1 K132A/R137A, NR concentration 270 nM)
# Method in brief: as §1
# [15] = tested on: PPARg homodimer (NR concentration 180 nM)
# Method in brief: as §1
# [16] = tested on: PXR:RXRa (NR concentration 270 nM, RXRa partner concentration 90 nM)
# Method in brief: as §1
# [17] = tested on: PXR homodimer (NR concentration 270 nM)
# Method in brief: as §1
# [18] = tested on: RARa:RXR (NR concentration 270 nM, RXRa partner concentration 90 nM)
# Method in brief: as §1
# [19] = tested on: RARa homodimer (NR concentration 270 nM)
# Method in brief: as §1
# [20] = tested on: RARb:RXRa (NR concentration 270 nM, RXRa partner concentration 90 nM)
# Method in brief: as §1
Sequence,PBM binding z-score [1],PBM binding z-score [2],PBM binding z-score [3],PBM binding z-score [4],PBM binding z-score [5],PBM binding z-score [6],PBM binding z-score [7],PBM binding z-score [8],PBM binding z-score [9],PBM binding z-score [10],PBM binding z-score [11],PBM binding z-score [12],PBM binding z-score [13],PBM binding z-score [14],PBM binding z-score [15],PBM binding z-score [16],PBM binding z-score [17],PBM binding z-score [18],PBM binding z-score [19],PBM binding z-score [20]
GCTGCTAAGTCAACTGATGGTCAGCTAAAGCTCG,-0.765,-0.562,-0.539,-0.754,-1.04,-0.555,-0.342,-0.538,-0.793,-0.507,-0.284,-0.667,-2.15,-1.17,-0.917,-0.575,-1.21,-0.177,-1.24,0.174
CCTTACGGGTCACTGCCAGGTTATAGCATTTGGA,5.22,3.93,0.268,3.17,0.0184,4.86,4.05,4.26,1.23,2.88,3.11,3.87,0.0612,-0.48,2.07,3.53,0.376,3.87,0.61,3.8
ACTCGGAGGACAAAGGTCAGAGTTACGCCAGTGA,4.06,4.17,1.93,3.55,0.422,5.03,7.06,6.77,5.57,7.32,0.7,3.34,0.234,-0.025,4.3,4.14,0.365,5.54,1.61,4.38
